High-throughput results as filed in PubChem.
CYP2C9 act: increases human cytochrome P450 2C9 activity | activation factor at 5 µM | P11712 | hit rate 1.4% among 96,000 | AID 1024 | recombinant CYP2C9, luciferin-H conversion, luminescence; stronger effect = higher value; factor 1 = untreated enzyme, 0 = blocked;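 active = activation factor of 2 or more for CYP2C9 at a 5 µM dose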
Target sequence (P11712 whole entry, looked up): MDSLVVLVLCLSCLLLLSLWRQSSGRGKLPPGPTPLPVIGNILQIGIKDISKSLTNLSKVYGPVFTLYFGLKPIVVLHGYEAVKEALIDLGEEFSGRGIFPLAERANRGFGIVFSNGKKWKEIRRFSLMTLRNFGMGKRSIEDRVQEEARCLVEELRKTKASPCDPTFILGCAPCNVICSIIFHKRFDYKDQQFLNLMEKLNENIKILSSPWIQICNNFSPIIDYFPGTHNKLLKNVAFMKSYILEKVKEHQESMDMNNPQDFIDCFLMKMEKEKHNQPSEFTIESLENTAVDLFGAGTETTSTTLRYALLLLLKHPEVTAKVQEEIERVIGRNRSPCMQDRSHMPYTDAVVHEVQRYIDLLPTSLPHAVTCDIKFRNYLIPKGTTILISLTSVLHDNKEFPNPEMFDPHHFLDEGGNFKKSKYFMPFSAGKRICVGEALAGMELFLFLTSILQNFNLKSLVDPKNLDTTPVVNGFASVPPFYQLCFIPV
PLAP act: human PLAP activation; hit rate 1.2% among 96,000; purified PLAP enzyme, luminescent substrate read-out; stronger effect = higher value; activation fold at 20 µM; in the data active = activation fold above about 2
CYP2C19 inhib: blocks human cytochrome P450 2C19 | AID 778 | inhibition, % at 5 µM | P33261 | CYP2C19 Supersomes, luciferin-H EGE luminescence, 30 min | hit rate 21% among 96,000;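 active = CYP2C19 inhibition above a set limit at 5 µM in the primary screen, cut at about 50% in these data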
CYP2C9 inh: blocks human cytochrome P450 2C9; hit rate 20% among 96,000; CYP2C9 Supersomes, luciferin-H conversion, luminescence; AID 777; inhibition, % at 5 µM; P11712;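 active = blocking of liver enzyme CYP2C9 beyond about 50% at 5 µM, limit read from the data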
CYP2C19 activ: activators of human cytochrome P450 2C19; activation factor at 5 µM; 96,000 tested, under 10 active; recombinant CYP2C19, luciferin-H EGE luminescence; stronger effect = higher value; 0 = fully inhibited enzyme, 1 = untreated enzyme; AID 1025;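 active = activation factor of at least 2 at 5 µM in the primary screen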
Numbers stand for hits; 0 = inactive. Rows were chosen to be rich in hits. Some 31% of all compounds tested hit in one or more screens of this group.

SMILES	CYP2C9 act	PLAP act	CYP2C19 inhib	CYP2C9 inh	CYP2C19 activ
O=C(NCCN1CCN(c2ccccc2F)CC1)c1cccn2c(=O)c3ccccc3nc12	0	0	60	57	0
COc1ccccc1-n1nnnc1SCc1cc2c(cc1Br)OCO2	0	0	0	55	0
CON(C)c1nc(Oc2ccc(=O)[nH]n2)nc(N(C)C)n1	0	0	0	0	0
C=CCn1c(SCC(=O)NCc2ccccc2)nnc1-c1ccccc1O	0	0	71	74	0
COc1ccc(OCCNc2cc(N3CCCCC3)ccc2[N+](=O)[O-])cc1	0	0	0	0	0
COc1ccccc1NC(=O)C(=O)N1N=C(C(C)C)CC1(O)C(F)(F)F (stereo not given)	0	0	0	0	0
CC(C)N=C(Nc1ccccc1)c1cccnc1	0	0	0	0	0
COC(=O)Cn1cc(C(=O)OC)c2ccccc21	0	0	0	0	0
O=C(CN(Cc1ccccc1)S(=O)(=O)c1ccc(Br)cc1)NCc1ccco1	0	0	0	66	0
COC(=O)N1CCN(c2ccc(OC)cc2)CC1	0	0	0	0	0
COc1ccc2c(c1)c(C(=O)CN1CCC(C(N)=O)CC1)c(C)n2C	0	0	0	0	0
CN(C)CC(O)COc1cc2ccccc2cc1C(=O)N1CCCCC1 (stereo not given)	0	0	0	0	0
Cc1cc(C)cc(SCc2noc(C(=O)NC(C)C)c2C(=O)O)c1	0	0	0	70	0
CCN(CC)S(=O)(=O)c1ccc(NS(=O)(=O)c2ccc(C)c(C)c2)cc1	0	0	97.6	99.4	0
COC(=O)c1cc(-c2ccccc2)n(CC(=O)O)c1C	0	0	0	0	0
O=C(CN1CCOCC1)Nc1ccc(-c2nc3ccccc3[nH]2)cc1	0	0	0	0	0
O=C(Nc1cccc(C(F)(F)F)c1)c1ccc2nc(N3C(=O)CCC3=O)sc2c1	0	0	0	0	0
O=C(c1ccccc1)c1coc2ccc(O)c(Cl)c12	0	0	90	64	0
COc1ccc(-c2nc(CS(=O)CC(=O)NCc3cccnc3)c(C)o2)cc1 (stereo not given)	0	0	0	62.2	0
CN(CCc1ccccn1)c1ncnc2[nH]ncc12	0	2.1	0	0	0
Oc1[nH]c2ccccc2c1/C=N/c1nccs1	0	0	53	0	0
CCCCN(CC)CCNc1c(NC2CCN(C(=O)OCC)CC2)c(=O)c1=O	0	0	0	66	0
COc1ccc(OC)c2[nH]c(=O)c(CCNC(=O)c3ccc(Br)o3)cc12	0	0	77	0	0
COc1cccc(C2CC(C(F)(F)F)n3ncc(C(=O)NCC4CCCO4)c3N2)c1 (stereo not given)	0	0	0	60.4	0
CC(=O)N(Cc1cc2c(C)cc(C)cc2[nH]c1=O)C1CCCCC1	0	0	0	62.7	0
SMILES	CYP2C9 act	PLAP act	CYP2C19 inhib	CYP2C9 inh	CYP2C19 activ
S=c1[nH]ncn1/N=C/c1ccc(N2CCOCC2)cc1	0	0	0	0	0
Oc1ccccc1-c1nc(NCCN2CCOCC2)c2ccccc2n1	0	0	89	97	0
CN(C)CCNc1oc(-c2cccc(Cl)c2)nc1C#N	0	0	0	0	0
CN(C(=O)COc1ccc(C(C)(C)C)cc1)C1CCS(=O)(=O)C1 (stereo not given)	0	0	0	0	0
COc1c(Cl)cc(Cl)cc1/C=N/n1cnnc1	0	0	0	0	0
CC(=O)C1=C(C)NC(SCC(=O)c2ccc(Cl)c(Cl)c2)=C(C#N)C1c1ccco1 (stereo not given)	0	0	77.4	92.9	0
CCOc1ccc2c(c1)s/c(=N\S(=O)(=O)c1ccc(OC)cc1)n2C(F)F	0	0	61	0	0
N#CCSc1nnc(COc2cccc3ccccc23)n1-c1cccc(Cl)c1	0	0	0	0	0
O=C(NC1CCCCC1)N1CCCc2ccccc21	0	0	53	0	0
O=c1cc2c(nn1Cc1ccc(Cl)cc1Cl)-c1ccccc1CC2	0	0	51.4	66.8	0
COc1ccc(-c2nc(C#N)c(NCC3CCCO3)o2)cc1OC (stereo not given)	0	0	67	71	0
COc1ccc(CN2C(=O)c3cccnc3C2Nc2ccc(OC)c(Cl)c2)cc1 (stereo not given)	0	0	0	0	0
Cc1csc(SCC(=O)Nc2nc(-c3ccccc3)cs2)n1	0	0	0	0	0
O=C(OCc1ccc(Cl)c(Cl)c1)c1ccccn1	0	0	96	53	0
O=C(COc1ccccc1)Nc1nc(-c2ccc(S(=O)(=O)N3CCOCC3)cc2)cs1	0	0	0	77.6	0
CCOC(=O)c1sc2nc(C)n(CC(=O)NCC3CCCO3)c(=O)c2c1C (stereo not given)	0	0	0	0	0
COc1ccc(C2CC(C(F)(F)F)n3ncc(C(=O)NCc4cccnc4)c3N2)cc1OC (stereo not given)	0	0	0	51.7	0
N#C/C(=C\c1ccc(Sc2nc3ccccc3[nH]2)o1)c1ccccc1	0	0	86.2	95.3	0
O=C(Nc1ccccc1Cl)ON=C1c2ccccc2-c2ccccc21	0	0	0	77.8	0
COCCn1c(SCc2ccc(C(=O)OC)o2)nnc1-c1c[nH]c2ccccc12	0	0	74	68	0
CCCc1cc(=O)[nH]c(SCC(=O)N2CCC(C(=O)OCC)CC2)n1	0	0	0	0	0
CCN(CC(=O)Nc1ccc2c(c1)CCC2)Cc1nc2ccccc2c(=O)[nH]1	0	2.6	91.8	89.3	0
Cc1ccc(-c2nnc(SCC(=O)Nc3ccccc3F)o2)cc1	0	0	0	0	0
O=C(NCC1(N2CCOCC2)CCCCC1)c1ccc(Cl)c(S(=O)(=O)NCc2ccco2)c1	0	0	53.1	71.4	0
O=C(Nc1ccc(N2CCN(C(=O)c3cccs3)CC2)c(Cl)c1)c1ccco1	0	0	0	54.2	0
SMILES	CYP2C9 act	PLAP act	CYP2C19 inhib	CYP2C9 inh	CYP2C19 activ
CCOC(=O)C1CCN(Cc2nc(-c3ccc(OC)c(OC)c3)no2)CC1	0	0	0	0	0
CC(C(=O)OCC(=O)Nc1ccc(S(=O)(=O)N2CCCCC2)cc1)N1C(=O)c2ccccc2C1=O (stereo not given)	0	0	0	92.5	0
COC(=O)c1ccccc1NC(=O)CN(C1CCCCC1)S(C)(=O)=O	0	0	0	0	0
c1ccc(-c2ncnc3nc4n(c23)CCC4)cc1	0	0	0	0	0
N#C/C(=C(/O)c1ccco1)c1nc2ccccc2s1	0	0	0	0	0
CCC(=O)Nc1nnc(-c2ccc(OC)cc2)o1	0	0	0	0	0
CC(C)N(Cc1nc(-c2ccc(Cl)cc2)no1)C(=O)CCC1CCCC1	0	0	0	0	0
O=C(O)CCSc1nc2ccccc2s1	0	0	0	0	0
O=C1CC(c2cccs2)c2cc3c(cc2N1)OCCO3 (stereo not given)	0	0	68	71	0
Cc1cccc(C(=O)NC(=S)Nc2ccc(S(=O)(=O)N3CCN(C)CC3)cc2)c1	0	0	79	71	0
COC(=O)c1cc2sc(Cl)cc2n1CC(=O)N1CCCc2ccccc21	0	0	83	73	0
CCOc1ccccc1NC(=O)c1cccc(NC(=O)c2ccco2)c1	0	0	75.9	0	0
CCOC(=O)c1ccc(OCc2nc(-c3cccs3)no2)cc1	0	0	0	67	0
